CHOP inh – blocks CHOP induction under ER stress; CHO-K1 CHOP-promoter luciferase, tunicamycin-induced, 15-18 h; inhibition, % at 10 µM; 220,000 tested, 3.8% active; AID 2732;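 active = compounds that reduced the stress-induced luciferase reporter signal by more than about 70% of percent inhibition, limit read from the data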;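 also: 0% = tunicamycin plus vehicle and 100% = wells without tunicamycin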
RAM network inh – inhibitors of the yeast RAM network. inhibition, % at 50 µM. S. cerevisiae dse1pr::URA3 reporter, 5-FOA growth OD615, 2 d; analog-sensitive cbk1-as2 kinase mutant strain. 190,000 tested, 1.8% active;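 active = inhibition above a set limit, 3 SD over mean compound inhibition, cut at about 8.4% in these data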;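 also: 0% = DMSO-only wells with no growth and 100% = 10 µM 1-NA-PP1 full growth; inhibition rescues growth on 5-FOA so higher OD means more RAM inhibition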
L major viab – Leishmania major promastigote growth inhibition. inhibition, % at 10 µM. 200,000 tested, 9% active. AID 1063. Leishmania major promastigotes, resazurin fluorescence viability; in the data active = inhibition above about 50%;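 also: promastigotes grown with compound for 44 hours at 28 °C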
WT yeast gro inh – growth inhibition of WT yeast, mitochondrial fusion screen; mitochondrial fusion phenotypic screen, WT strain; 190,000 tested, 2.1% active; inhibition, % at 10 µM; in the data active = inhibition above about 58%; tested in S. cerevisiae
Active calls of the source: *; x = no result shown. Only some compounds are listed: those with a hit (about 13% of all), similar ones and a draw of the others.

SMILES	CHOP inh	RAM network inh	L major viab	WT yeast gro inh
CCCN1C(=O)/C(=C/c2c(N3CCNC(=O)C3CC(=O)OCC)nc3c(C)cccn3c2=O)SC1=S (stereo not given)	-13	x	x	x
Cc1cc(NC(=O)CCSc2ccccc2)no1	-8	1	0	-10
Cc1ccc(CSc2nc3ccccc3cc2C=O)cc1	-7	10*	96*	5
CCOC(=O)COn1c(=O)c(=O)n(O)c2ccccc21	4	1	-8	5
Cc1ccsc1/C=N\NC(=O)c1n[nH]c2c1CCC2	22	2	4	-17
Cc1ccc(S(=O)(=O)Nc2cccc3c2CCCC3)cc1	48	2	54*	37
Cc1ccc(-c2nnc(Nc3ccc4c(c3)nc(C)n4C)c3ccccc23)cc1	42	-1	101*	9
O=C1CC(C(=O)Nc2cccc(F)c2)n2ncnc2N1 (stereo not given)	8	2	-1	-15
C=CCc1ccc(OCC(O)CN2CCC(Cc3ccccc3)CC2)c(OC)c1 (stereo not given)	-1	1	100*	44
c1cncc(-c2nc(N3CCCCCC3)c3ccccc3n2)c1	34	1	31	55
COC(=O)c1c(NC(=O)CC2Nc3cc(C)c(C)cc3NC2=O)sc(C)c1C (stereo not given)	21	0	-5	-11
CCO[C@H]1OC(C(=O)NCc2ccccc2)=C[C@@H](c2ccccc2)[C@@H]1CCCO	18	-1	1	0
COc1c(F)c(F)c(C(=O)Nc2ccc(-c3nc4ccccc4[nH]3)cc2)c(F)c1F	83*	1	-4	-15
Nc1ccc(Oc2cccc(Oc3ccc(N)cc3)c2)cc1	88*	0	8	25
CCc1nnc(NS(=O)(=O)c2ccc(N=Cc3c(C)[nH]n(-c4ccc(C)c(C)c4)c3=O)cc2)s1	-12	4	-6	63*
CC(C)c1ccccc1NC(=O)COC(=O)c1cc(=O)[nH]c(=O)[nH]1	-6	1	-7	-3
S=C(NCc1ccco1)N1CCN(Cc2ccc(Cl)cc2Cl)CC1	74*	-1	6	42
CC(/C=N/NC(=O)c1cc(C(C)(C)C)[nH]n1)=C\c1ccccc1	76*	1	3	-12
Cc1ccc(-c2nc(SCC(=O)Nc3cc(S(=O)(=O)N4CCCCC4)ccc3Cl)n[nH]2)cc1	10	9.5*	58*	18
Cc1ccc(NC(=O)N(Cc2ccco2)Cc2cc3cc(C)cc(C)c3nc2Cl)cc1	3	2	1	-16
Fc1ccc(OCCCCN2CCOCC2)cc1	-3	1	85*	-14
COc1cc(O)ccc1/C=N/NC(=O)c1ccc([N+](=O)[O-])cc1	-16	1	4	-9
O=C(O)c1ccccc1C(=O)Nc1ccccc1	24	0	-4	-9
CSc1nc(SCC(=O)NCc2ccco2)c2c3c(sc2n1)COC(C)(C)C3	2	2	-1	6
CC/C(=C(/CC)c1ccc(O)cc1)c1ccc(O)cc1	56	3	19	76*
SMILES	CHOP inh	RAM network inh	L major viab	WT yeast gro inh
CCC(CC)NC(=O)CON=C1c2ccccc2-c2ccccc21	72*	5	-7	-6
CC(NC(=S)NCCc1ccccc1)C(c1cccs1)N1CCN(Cc2ccccc2)CC1 (stereo not given)	-3	0	97*	21
Cc1cc(OCC(=O)Nc2ccc(F)c(F)c2)nc(C(C)C)n1	-9	0	-6	7
CCOc1ccc(S(=O)(=O)N(CC(=O)Nc2cc(C)on2)Cc2ccccc2Cl)cc1	73*	0	16	x
CCCC(=O)C1=C(O)C(c2cccc(Oc3ccccc3)c2)CCC1=O (stereo not given)	38	0	-8	67*
CN(Cc1ccccc1)C(=O)CCC(=O)N(C)Cc1ccccc1	23	0	-5	-7
CCC(C)N(C)Cc1cccc(C2(O)CCN(S(=O)(=O)c3ccc(F)c(C)c3)CC2)c1 (stereo not given)	44	0	99*	20
CC(C)N(C(=S)NC1CC2CCC1C2)c1ccccc1 (stereo not given)	40	1	15	65*
Cc1ccc([N+](=O)[O-])c(NC2OC(CO)C(O)C2O)c1 (stereo not given)	25	1	-9	7
CCCCCC(=O)Nc1nc(C)c(-c2csc(Nc3cc(OC)ccc3OC)n2)s1	33	3	51*	-19
CCNc1nc(SCC(=O)Nc2ccc(Cl)c(Cl)c2)nc(N(C)C)n1	79*	3	39	-13
CNC(=O)c1ccsc1NC(=O)c1ccc(S(=O)(=O)N2CCCc3ccccc32)cc1	30	5	100*	52
COc1ccc(NC(=S)N2CCC(c3nc4ccccc4o3)CC2)c(OC)c1	33	1	-8	18
Cn1c(N)c(C(=O)COC(=O)[C@@H]2CCCN2S(=O)(=O)c2ccc(Cl)cc2)c(=O)n(C)c1=O	11	0	-3	-3
CCOc1ccc(C(C(=O)NC2CCCC2)N(CCCO)C(=O)c2ccc(-c3ccccc3)[nH]2)cc1 (stereo not given)	-2	3	5	8
C=CCc1c(C)c(C#N)c2nc3ccccc3n2c1NCCN(C)C	-6	2	21	70*

Screening data deposited in PubChem by several laboratories.
